Screens: PubChem, National Center for Advancing Translational Sciences (NCATS)
In the library only some 8.6% were active in any assay of this set; here they are far more common.
Lassa entry – qHTS for Inhibitors of binding or entry into cells for Lassa Virus. Potency, µM (titrated, usually from 49.2 µM), for inactives: at the highest dose activity change, negative = inhibition, usual class: inhibitors. 18,000 tested, 4.1% active. AID 720533, 2013. Lassa virus pseudotyped entry inhibition, cell-based qHTS
Marburg entry – qHTS for Inhibitors of binding or entry into cells for Marburg Virus; Potency, µM (titrated, usually from 49.2 µM), for the others: top-dose activity change, negative = inhibition, hits mostly inhibitors; 18,000 tested, 6.5% active; Marburg virus pseudotype entry/binding inhibition, cell-based
* = called active by the depositor; ? = inconclusive; . = no result shown; ! = repeats disagree; [ ] = another dose, or the depositor's remark. Calls follow the shape of the full dose curve; tested in HEK293 cells. % is scaled to controls: 0 for no effect and ±100 for the full control effect; potency is read from the fitted curve at half-maximal effect.

SMILES	Lassa entry	Marburg entry
C=CCOC(=O)C(C(C)=O)[C@@H](NC(=O)OC)c1ccc(F)cc1 (stereo partly drawn)	11.6%[8.59 µM]	19.6%[8.59 µM]
Cc1nnc(-c2ccc(C)c(-c3ccc(C(=O)Nc4cccc(C#N)c4)cc3)c2)o1	.	46.2%
C=CCN1c2ccccc2[C@]23CCC(=O)N(CC4CC4)C2=NC(C(=O)OC)=C(C(=O)OC)[C@H]13	-14.5%[8.59 µM]	19.4%[8.59 µM]
CCCCC(=O)OCC(=O)[C@]1(O)Cc2c(O)c3c(c(O)c2[C@@H](O[C@H]2C[C@H](NC(=O)C(F)(F)F)[C@H](O)[C@H](C)O2)C1)C(=O)c1c(OC)cccc1C3=O	2.82µM*	?
COC(=O)[C@@H]1C2CC3c4[nH]c5cc(OC)ccc5c4CCN3CC2C[C@H](OC(=O)c2cc(OC)c(OC)c(OC)c2)C1OC (stereo partly drawn)	?	12.6µM*
C=C(C)CCN1C(=O)NC(c2ccccc2)C(C(C)=O)=C1C (stereo not drawn)	25.7%[8.59 µM]	7.2%[8.59 µM]
CCCCCCN1C[C@@H](O)[C@H](n2cc(C3CC3)nn2)C[C@H]1c1ccc(C)cc1	.	-48.8%
CN1CCC(=C2c3ccccc3CCc3cccnc32)CC1	-4.5%	-24.5%
O=C(NCC1(N2CCCCC2)CCCCC1)c1ccc(-n2cc(NC(=O)c3cccnc3)cn2)cc1	-4.9%	3.98µM*
CC(=O)OC1CC(OC(C)=O)[C@]2(C)C(CC(=O)[C@]3(C)C2CC[C@@]2(C)C(c4ccoc4)OC(=O)C4O[C@@]423)C1(C)C (stereo partly drawn)	-16.7%	5.1%
COCCN1C(=O)NC(c2ccc(Br)cc2)C(C(=O)OC)=C1C (stereo not drawn)	-25.5%[8.59 µM]	-8.1%[8.59 µM]
CC[C@@]1(O)C(=O)OCc2c1cc1n(c2=O)Cc2cc3ccccc3nc2-1	?	2.24µM*
C[C@@]12CC3CC(N)(C1)C[C@@](C)(C3)C2	0.8%[17.8 µM]	?
COc1cccc([C@@H]2Oc3ccc(OC)cc3C(=O)[C@@H]2O)c1	91.9%[8.59 µM]	-10.5%[8.59 µM]
COC(=O)[C@]1(C)C=C[C@@H](C)[C@H](c2ccccc2Br)N1C(=O)C(F)(F)F	.	-15.2%[8.59 µM]
NC[C@@H]1O[C@H](c2ccccc2)Cc2c1ccc(O)c2O	-16.1%	?
COC1(CS(=O)c2ccccc2)CCN(CCc2c[nH]c3ccc(F)cc23)CC1 (stereo not drawn)	-13.1%	15.8µM*
C=C1CCC(O)C/C1=C/C=C1\CCC[C@@]2(C)C(C(C)/C=C/C(C)C(C)C)CC[C@@H]12 (stereo partly drawn)	-21.7%	-29.4%
Cc1ccccc1-n1c(C)nc2ccccc2c1=O	?	8.4%
CC(N)C(O)c1ccc(O)c(O)c1 (stereo not drawn)	-7.6%	11.2µM*!
CCCCCCC(=O)O[C@H]1CC[C@H]2[C@@H]3CCc4cc(O)ccc4[C@H]3CC[C@]12C	31.6µM*	3.6%
CC1=C[C@@H](COCc2ccccc2)O[C@@]2(C1)C(=O)N(CC1CC1)c1ccccc12	-24.4%[8.59 µM]	0.8%[8.59 µM]
C=CCN1Cc2ccccc2Oc2ccc(Cl)cc2S1(=O)=O	42.1%	9.5%
COc1ccc(-c2cc(-c3cn[nH]c3-c3ccccn3)ccn2)cc1	92.8%	38.9%
COC1=CC2C(=O)C(C1=O)C1c3ccccc3CC21 (stereo not drawn)	-17.3%[8.59 µM]	-3.0%[8.59 µM]
SMILES	Lassa entry	Marburg entry
O=C1Cc2c([nH]c3ccc(Br)cc23)-c2ccccc2N1	-4.2%	4.5%
COc1ccc([C@]23Cc4c(ccc5ccccc45)[C@H](O2)C2=C(CCCC2=O)O3)cc1	12.7%[8.59 µM]	-21.5%[8.59 µM]
CN[C@@H](C)[C@H](O)c1ccccc1	-9.8%	15.1%
Clc1ccc2c(c1)C(N1CCNCC1)=Nc1ccccc1O2	?	11.2µM*!
CCN1C(=NCc2cccc(C(F)(F)F)c2)NC(c2cccc(F)c2)C(C(=O)OC)=C1C (stereo not drawn)	11.8%[8.59 µM]	36.0%[8.59 µM]
COc1cc(O)c(C(=O)C=Cc2ccccc2)c(O)c1	12.3%[8.59 µM]	?
COc1ccc([C@]23Cc4cc(OC)c(OC)cc4[C@H](O2)C2=C(CCCC2=O)O3)cc1	2.7%[8.59 µM]	6.0%[8.59 µM]
C=CCN=C1NC(c2cccc(F)c2)C(C(=O)OC)=C(C)N1Cc1ccccc1 (stereo not drawn)	-15.4%[8.59 µM]	?
CCN(CC)c1ccc(C(=C2C=CC(=[N+](CC)CC)C=C2)c2ccccc2)cc1	0.316µM*	0.282µM*
COc1c2c(c(C(=O)/C=C/C(C)=C/c3ccccc3)c3c1OCO3)CCN(C)C2	-11.3%	15.8µM*
CC1=C(C(=O)Nc2cc(Cl)c3[nH]ncc3c2)C(c2ccc(C(F)(F)F)cc2)CC(=O)N1 (stereo not drawn)	-19.7%	-33.3%
CC(=O)[C@]1(O)Cc2c(O)c3c(c(O)c2[C@@H](O[C@H]2C[C@H](N)[C@H](O)[C@H](C)O2)C1)C(=O)c1c(O)cccc1C3=O	.	0.056µM*
O=S(=O)(CCOCc1ccc(-c2ccc3ncnc(Nc4ccc(OCc5cccc(F)c5)c(Cl)c4)c3c2)o1)c1ccccc1	42.5%	-29.6%
Cc1cc(-c2ccc(N=Nc3ccc4c(S(=O)(=O)O)cc(S(=O)(=O)O)c(N)c4c3O)c(C)c2)ccc1N=Nc1ccc2c(S(=O)(=O)O)cc(S(=O)(=O)O)c(N)c2c1O	?	-20.9%
CCCCn1c(C)cc2c(c1=O)[C@H]1O[C@](CCCC)(Cc3cc(C#N)ccc31)O2	13.8%[8.59 µM]	?
OC/C=C/c1ccccc1	-13.1%	7.8%
CN1C(=O)CC(=O)N(c2ccccc2)c2cc(Cl)ccc21	-10.6%	-10.5%
Nc1ncn([C@H]2O[C@@H](CO)[C@@H](O)[C@@H]2O)c(=O)n1	2µM*	3.16µM*
O=C(O)c1cc2ccccc2[nH]1	-0.1%	3.5%
O=C1Nc2ccccc2C2(CCN(CCc3ccc(C(F)(F)F)cc3)CC2)O1	?	11.2µM*
COc1cc2c(cc1OC)[C@@H]1O[C@](c3ccsc3)(C2)Oc2c1c(=O)oc1ccc(F)cc21	11.0%[8.59 µM]	28.4%[8.59 µM]
CC(=O)C1=C(C)C[C@@]2(CC1)C(=O)[C@H](Cc1ccccc1)N(Cc1ccccc1)S2(=O)=O	7.5%	-17.4%
Cc1c(C2CCN(CCc3ccccc3)CC2)noc1-c1ccc(Cl)cc1	-11.9%	11.2µM*
CC[C@]1(O)CC(O[C@@H]2CC(N(C)C)C(O)C(C)O2)c2c(cc3c(c2O)C(=O)c2c(O)cccc2C3=O)C1C(=O)OC (stereo partly drawn)	-26.1%	20µM*
CC(=O)C1CCC2C3CCC4CC(O)CCC4(C)C3CC(O)C12C (stereo not drawn)	17.1%	-0.3%
N=C(N)SCCc1ccc(OCc2ccc([N+](=O)[O-])cc2)cc1	-15.3%	14.1µM*
COc1cc(C(=O)OCCCN2CCCN(CCCOC(=O)c3cc(OC)c(OC)c(OC)c3)CC2)cc(OC)c1OC	?	7.08µM*
COc1cc2c(cc1OC)[C@@H]1O[C@](c3ccsc3)(C2)Oc2cc(C)n(Cc3ccccc3)c(=O)c21	5.4%[8.59 µM]	?
